WRN helicase inh: WRN helicase (human) inhibition; Potency, µM (highest dose often 114 µM), for inactives: at the highest dose activity change, negative = inhibition, usual class: inhibitors; Q14191; hit rate 0.46% among 360,000; AID 651768; WRN helicase unwinding, fluorescent forked duplex, kinetic; note: nearly all actives have a fitted effect of over 55% in size
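WRN at 20 nM final was preincubated with compound for 15 min at room temperature; reaction started with 100 nM forked duplex oligonucleotide carrying fluorophore and quencher plus 2 mM ATP (final). Unwinding followed kinetically by red fluorescence (ex 525/em 598 nm).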
FEN1 inhibitor: inhibitors of human flap endonuclease 1. hit rate 0.35% among 390,000. Potency, µM (doses to about 114 µM), without a hit: top-dose activity change, negative = inhibition, usual class: inhibitors. P39748. Recombinant FEN1 flap cleavage, fluorescence, 15 min. AID 588795; note: nearly all actives have a fitted effect of over 65% in size
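FEN1 at 10 nM, compound pretreatment for 15 min (room temperature), 50 nM final substrate to initiate; endpoint reads at 0 and 15 min; DMSO-only plates used as vehicle background.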
BLM inh: inhibitors of human Bloom syndrome helicase BLM; recombinant BLM DNA unwinding, fluorescence dequenching; Potency, µM (doses to about 56.1 µM), without a hit: at the top dose activity change, negative = inhibition, actives largely listed as inhibitors; hit rate 0.2% among 350,000;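 note: plate controls were vehicle for no effect and no enzyme for full effect; nearly all actives have a fitted effect of over 35% in size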
RECQ1 inh-1: inhibitors of human RECQ1 DNA helicase. P46063. RECQ1 DNA unwinding, red fluorescence kinetic read. Potency, µM (series often up to 57.3 µM), inactives show at the highest dose activity, negative = inhibition, most hits filed as inhibitors. hit rate 0.54% among 240,000;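 note: plate controls were vehicle for no effect and no enzyme for full effect; nearly all actives have a fitted effect of over 30% in size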
Target sequence (P46063 whole entry, looked up): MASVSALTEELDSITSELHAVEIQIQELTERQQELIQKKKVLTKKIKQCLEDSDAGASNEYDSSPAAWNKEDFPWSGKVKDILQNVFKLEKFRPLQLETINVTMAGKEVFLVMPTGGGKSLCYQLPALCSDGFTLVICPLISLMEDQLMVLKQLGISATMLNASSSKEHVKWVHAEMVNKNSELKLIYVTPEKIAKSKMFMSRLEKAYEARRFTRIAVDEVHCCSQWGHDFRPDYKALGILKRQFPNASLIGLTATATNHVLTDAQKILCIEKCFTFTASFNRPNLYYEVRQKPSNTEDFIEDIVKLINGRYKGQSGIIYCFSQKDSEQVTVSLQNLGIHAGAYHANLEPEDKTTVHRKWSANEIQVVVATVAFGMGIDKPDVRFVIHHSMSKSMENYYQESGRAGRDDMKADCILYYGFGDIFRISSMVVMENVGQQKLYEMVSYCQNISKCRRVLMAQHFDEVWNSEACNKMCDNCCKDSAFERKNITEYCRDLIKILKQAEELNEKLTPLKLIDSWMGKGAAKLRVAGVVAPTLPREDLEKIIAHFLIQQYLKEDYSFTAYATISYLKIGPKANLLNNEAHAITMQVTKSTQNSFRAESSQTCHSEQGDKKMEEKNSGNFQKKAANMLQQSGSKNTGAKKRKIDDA
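50 nM RECQ1T1 preincubated 15 min with compound in Tris pH 8.0 buffer with MgCl2, DTT, Tween-20 and 2.5 ug/ml poly(dI-dC); started with 200 nM TAMRA/BHQ-2 forked duplex and 2 mM ATP. Unwinding read as fluorescence (525/598 nm), two reads 2 h apart.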
L3MBTL1 inh: blocks human L3MBTL1. Q9Y468. AlphaScreen L3MBTL1–H3K9me1 peptide binding. Potency, µM (top dose mostly 57.1 µM), inactives show at the top dose activity, negative = inhibition, usual class: inhibitors. hit rate 0.66% among 230,000; note: nearly all actives have a fitted effect of over 60% in size
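Read-out is AlphaScreen signal from streptavidin donor and nickel chelate acceptor beads (10 ug/mL final each) bridging L3MBTL1 (50 nM) and biotinylated K9-monomethylated H3(1-15) peptide (75 nM), after 30 min compound exposure at room temperature.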
APE1 inh: blocks human APE1 abasic DNA cleavage; recombinant APE1, TAMRA/BHQ-2 abasic DNA cleavage fluorescence; Potency, µM (highest dose often 65.8 µM), for the others: at the highest dose activity change, negative = inhibition, hits mostly inhibitors; hit rate 0.35% among 350,000;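 note: plate controls were vehicle for no effect and reference inhibitor for full effect; nearly all actives have a fitted effect of over 55% in size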
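Incision of a quenched TAMRA/BHQ-2 THF abasic-site duplex (50 nM) by 0.75 nM APE1, after 15 min compound preincubation, measured as fluorescence increase over three 60 s reads. Values normalized to buffer, DMSO and NSC13755 control wells.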
RECQ1 conf: confirmation of human RECQ1 helicase inhibitors; Potency, µM (titrated, usually from 229 µM), for inactives: at the highest dose activity change, negative = inhibition, most hits filed as inhibitors; AID 2708; RECQ1 helicase DNA unwinding, fluorescence; hit rate 28% among 610; shares compounds with RECQ1 inh-1; note: nearly all actives have a fitted effect of over 45% in size
ADP FP counter: ADP displacement flagged in RECQ1 inhibitor counter-screen; shares compounds with RECQ1 inh-1; AID 2711; hit rate 27% among 530; ADP fluorescence polarization displacement counterscreen; Potency, µM (titrated, usually from 228 µM), without a hit: at the top dose activity change, negative = inhibition, usual class: inhibitors; note: nearly all actives have a fitted effect of over 45% in size
RECQ1 inh-2: blocks human RECQ1 DNA unwinding; shares compounds with RECQ1 inh-1; recombinant RECQ1 DNA unwinding, red fluorescence; Potency, µM (top dose mostly 119 µM), for the others: at the highest dose activity, negative = inhibition, hits mostly inhibitors; hit rate 15% among 1,100; AID 504841; note: nearly all actives have a fitted effect of over 50% in size
Numbers without * were called inactive; i = inactive; ? = inconclusive; · = not tested or not shown; [ ] = another dose, or the depositor's remark. Hits are enriched below; roughly 1% of the tested compounds scored in any of these assays. Calls come from the whole dose curve; as a rule, active = well fitted curve in the direction sought with a large enough effect; inconclusive = small, poorly fitted or top-dose-only effect, or another doubt; inactive = no such curve, though single readings can be large; an effect the other way counts as inactive or inconclusive. Unless noted, % is set by controls: 0 for no effect and ±100 for the full control effect; potency is the fitted concentration of half-maximal effect.

SMILES | WRN helicase inh | FEN1 inhibitor | BLM inh | RECQ1 inh-1 | L3MBTL1 inh | APE1 inh | RECQ1 inh-2 | others
O=C(O)CCC(=O)N1CCc2cc(S(=O)(=O)N3CCCCC3)ccc21 | 1% | -13% | -3% | 9% | 2% | 6% | · | RECQ1 conf=-2%;ADP FP counter=12%
O=c1c2cc3c(cc2nc2sc(Nc4cccc([N+](=O)[O-])c4)nn12)OCO3 | · | -5% | 0% | · | · | · | ·
Cc1ccc(C2=NN=C(NC(=O)CSc3nc(C)cc(C)n3)SC2)cc1 | · | · | 0% | -10% | -12% | 3% | ·
COc1ccc(-c2nc(SCC(=O)Nc3c(C)cc(C)cc3C)n[nH]2)cc1 | · | 10% | 0% | · | · | · | ·
Cc1ccccc1-n1c(SC/C(O)=C(\C#N)c2nc3ccccc3[nH]2)nnc1-c1ccncc1 | -16% | -11% | -8% | i | -2% | -2% | ·
COc1ccc(CN(C(=O)/C=C/c2ccco2)C2CCS(=O)(=O)C2)cc1 (stereo not given) | -29%[57.1 µM] | -23% | -24% | ? | -26% | ? | ?
CCCCCc1c2c(cc(O)c1C(=O)O)OC(=O)c1c(cc(OC)cc1C(=O)CCCC)O2 | ? | -22% | -1% | ? | -13% | -1% | ?
Oc1cc(NCCN2CCOCC2)cc2cccnc12 | · | -6% | · | · | ? | 7% | ·
Cc1ccc(C(=O)Nc2ccccc2C(=O)NC(Cc2c[nH]c3ccccc23)C(=O)O)cc1 (stereo not given) | -12% | -13% | -1% | i | 5% | -3% | · | RECQ1 conf=14%;ADP FP counter=-12%
Cc1cccc(C)c1NC(=O)C1(C)CN(S(C)(=O)=O)CC(=O)N1CCCN1CCOCC1 (stereo not given) | -2% | · | · | · | · | · | ·
CN(C)c1ccc(/C=C/c2ccnc3ccccc23)cc1 | · | -23% | · | · | · | · | ·
CCN(CC)c1ccc(/C=N/NC(=S)NCc2ccccc2)cc1 | 3% | 2% | -8% | 7.1µM* | -12% | -1% | · | RECQ1 conf=-7%[114 µM];ADP FP counter=7%[91.9 µM]
CC1(C(=O)O)NCCc2cc(O)c(O)cc21 (stereo not given) | · | · | · | 6.3µM* | · | 5.6µM* | · | RECQ1 conf=?;ADP FP counter=3.2µM*
CN(Cc1ccccc1)C(=O)CCNS(=O)(=O)c1ccc2c(c1)oc(=O)n2C | 166% | -2% | -7% | 35µM* | -24% | ? | ?
COc1ccc(/C(O)=C2\C(=O)C(=O)N(Cc3ccco3)C2c2cc(OC)ccc2OC)cc1 (stereo not given) | -6% | -19% | -8% | -8% | 4% | -3% | ·
CCOC(=O)c1c(N2C(=O)Nc3cc(Cl)c(Cl)cc3N2O)sc2c1CCCCC2 | ? | ? | -8% | ? | -13% | -10% | 20µM*
CC1=C(C(=O)OCc2ccccc2)N2C(=O)[C@@H](NC(=O)OCc3ccccc3)[C@H]2SC1 | · | -20% | · | · | · | · | ·
Cc1cc(C)cc(NC(=O)CSc2oc(-c3cccs3)nc2S(=O)(=O)c2ccccc2)c1 | · | -22% | 0% | · | · | · | ·
Cc1ccc(-n2ncc(C(=O)Nc3ccc4c(c3)OCO4)c2C2CCN(C(=O)OC(C)(C)C)CC2)c(C)c1 | · | 7% | -9% | · | · | · | ·
Cc1ccc(CN2[C@H]3CCCC[C@@H]3OCCS2(=O)=O)cc1 | · | -3% | · | · | · | · | ·
CC(C)(C)[C@H]1COC(=O)[C@H](NC(=O)OCC2c3ccccc3-c3ccccc32)C/C=C\C[C@@H](CC(=O)N[C@H](CO)Cc2ccccc2)C(=O)N1 | 7% | -14% | · | · | -1% | -16% | ·
CN(C)C(=O)C#Cc1ccccc1 | -11% | 22% | -5% | -2% | -1% | 1% | ·
CC(C)c1nn2c(=O)cc(COC(=O)c3cccc(NC(=O)COc4ccc(F)cc4)c3)nc2s1 | · | 2% | -1% | · | · | · | ·
CCCC(=O)Nc1nnc(SCc2cc(=O)c3ccc(C)cc3[nH]2)s1 | · | 14% | -13% | · | · | · | ·
CCOC(=O)C1=CCN(S(=O)(=O)c2ccccc2C)C1c1cccc(Br)c1 (stereo not given) | -7% | · | · | · | · | · | ·
SMILES | WRN helicase inh | FEN1 inhibitor | BLM inh | RECQ1 inh-1 | L3MBTL1 inh | APE1 inh | RECQ1 inh-2 | others
CC(=O)Nc1ccc(NC(=O)CN(c2ccc(C34CC5CC(CC(C5)C3)C4)cc2)S(C)(=O)=O)cc1 | -15% | -17% | -13% | i | -7% | 4% | ·
O=Cc1ccc(-c2ccccc2C(=O)O)o1 | -5% | 0% | -5% | -5% | -10% | 1% | ·
NC(=O)[C@H]1CCCN1C(=O)[C@H](Cc1cnc[nH]1)NC(=O)[C@@H]1CCC(=O)N1 | · | · | 3% | -16% | · | 1% | ·
COc1ccc(NC(=O)Cn2nc(-c3ccccc3)c3cnc4ccc(C)cc4c32)cc1 | · | 19% | -10% | · | · | · | ·
CC(C)(C)n1ncc2c(=O)n(Cc3ccccc3Cl)cnc21 | · | 9% | · | · | · | 1% | ·
CCC(=O)/C=C/C1C(C)=CCCC1(C)C (stereo not given) | · | · | · | -1% | · | 0% | ·
CC(=O)NC(Cc1ccc(Cl)cc1)C(=O)NCC(N)C(=O)c1ccccc1 (stereo not given) | · | 12% | · | · | · | · | ·
O=C(Cc1ccccc1)N(Cc1cccnc1)c1nc2c(F)cc(F)cc2s1 | · | -19% | -7% | · | · | · | ·
CCOc1cccc(NC(=O)c2ccc(S(=O)(=O)N3CCCC3)cc2)c1 | -3% | -22% | -3% | 13µM* | · | -5% | -19%
CCOc1ccccc1Nc1cc(C)c2cccc(C)c2n1 | -6% | -21% | -12% | · | 42% | 33% | ·
CCCCCCc1nc2ccccc2c(=O)n1NC(=O)c1c(O)c2cccc3c2n(c1=O)CCC3 | · | · | -1% | -6% | · | 0% | · | RECQ1 conf=-12%;ADP FP counter=13%
N=c1c(C(=O)NCc2ccccc2)cc2c(=O)n3ccccc3nc2n1CCCN1CCOCC1 | -5% | -4% | -4% | -6% | 4% | -3% | ·

Assay outcomes deposited in PubChem by National Center for Advancing Translational Sciences (NCATS).
